# Key:
# Experiment in all cases: DAPPL (digital affinity profiling via proximity ligation, sequencing); 10 mM Tris-HCl pH 7.5, 50 mM NaCl, 1 mM DTT, 4% glycerol, room temperature, 30 min; GST-TFs on glutathione beads, 16-mer random dsDNA library, 0.1% formaldehyde crosslink after washing; high values mean tight binding
# FLI1 = target: T1, FLI1 (Homo sapiens, UniProt Q01543 1-452); conditions: protein: recombinant; tags: N-terminal GST; dsDNA, one strand shown
# T1 sequence: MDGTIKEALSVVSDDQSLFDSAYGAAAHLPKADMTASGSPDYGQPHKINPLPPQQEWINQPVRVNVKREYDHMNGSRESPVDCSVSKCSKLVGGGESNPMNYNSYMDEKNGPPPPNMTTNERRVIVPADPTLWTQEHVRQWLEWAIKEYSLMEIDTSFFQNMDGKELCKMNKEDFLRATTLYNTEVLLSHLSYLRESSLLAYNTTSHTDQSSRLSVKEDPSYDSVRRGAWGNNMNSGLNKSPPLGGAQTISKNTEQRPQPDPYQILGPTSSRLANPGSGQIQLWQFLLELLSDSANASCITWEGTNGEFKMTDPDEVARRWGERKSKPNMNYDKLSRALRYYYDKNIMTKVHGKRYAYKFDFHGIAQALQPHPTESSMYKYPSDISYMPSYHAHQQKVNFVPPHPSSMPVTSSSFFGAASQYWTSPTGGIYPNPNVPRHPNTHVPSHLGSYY
# Method in brief: (§1)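 Pools of DNA-barcoded human transcription factors, expressed in yeast as GST fusions on glutathione beads and combined with a tag-only sample, were incubated with 200 nmole of a 16-mer random double-stranded DNA library. Incubation took 30 min at room temperature in Tris/NaCl/DTT/glycerol buffer and was followed by washing, 0.1% formaldehyde crosslinking, proximity ligation (BsaI/T4 ligase, 1 h, 37 °C), PCR amplification and sequencing on an Illumina NextSeq500. Binding signal is the ratio of a hexamer's read frequency for a factor to its frequency for the tag-only sample.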
# ELK1 = target: T2, ELK1 (Homo sapiens, UniProt P19419 1-428); conditions: protein: recombinant; tags: N-terminal GST; dsDNA, one strand shown
# T2 sequence: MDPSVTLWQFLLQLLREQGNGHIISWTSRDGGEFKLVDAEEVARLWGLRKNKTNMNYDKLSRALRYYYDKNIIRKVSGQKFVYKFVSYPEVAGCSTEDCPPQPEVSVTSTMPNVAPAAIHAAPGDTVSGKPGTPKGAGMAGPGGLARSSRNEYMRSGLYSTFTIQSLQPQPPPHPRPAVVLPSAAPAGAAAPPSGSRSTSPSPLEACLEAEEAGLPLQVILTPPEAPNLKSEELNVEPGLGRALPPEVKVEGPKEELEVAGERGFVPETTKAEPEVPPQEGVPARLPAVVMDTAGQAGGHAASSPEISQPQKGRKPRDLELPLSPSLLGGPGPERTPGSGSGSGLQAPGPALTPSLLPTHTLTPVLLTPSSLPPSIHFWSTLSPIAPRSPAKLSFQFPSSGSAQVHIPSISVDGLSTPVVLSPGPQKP
# Method in brief: as §1
# GABPA = target: T3, GABPA (Homo sapiens, UniProt Q06546 1-454); conditions: protein: recombinant; tags: N-terminal GST; dsDNA, one strand shown
# T3 sequence: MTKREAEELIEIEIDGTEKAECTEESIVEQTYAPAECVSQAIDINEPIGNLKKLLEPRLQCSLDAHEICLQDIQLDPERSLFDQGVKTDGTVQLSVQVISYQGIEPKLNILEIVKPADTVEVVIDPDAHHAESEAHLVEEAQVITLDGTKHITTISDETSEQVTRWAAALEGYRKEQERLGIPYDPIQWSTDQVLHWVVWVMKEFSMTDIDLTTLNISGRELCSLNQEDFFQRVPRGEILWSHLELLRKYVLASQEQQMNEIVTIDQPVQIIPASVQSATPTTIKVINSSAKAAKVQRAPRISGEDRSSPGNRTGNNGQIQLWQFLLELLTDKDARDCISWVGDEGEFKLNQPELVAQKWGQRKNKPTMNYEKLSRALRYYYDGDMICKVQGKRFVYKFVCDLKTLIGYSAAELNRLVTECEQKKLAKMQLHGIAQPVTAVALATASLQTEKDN
# Method in brief: as §1
# ERG = target: T4, ERG (Homo sapiens, UniProt P11308 1-479); conditions: protein: recombinant; tags: N-terminal GST; dsDNA, one strand shown
# T4 sequence: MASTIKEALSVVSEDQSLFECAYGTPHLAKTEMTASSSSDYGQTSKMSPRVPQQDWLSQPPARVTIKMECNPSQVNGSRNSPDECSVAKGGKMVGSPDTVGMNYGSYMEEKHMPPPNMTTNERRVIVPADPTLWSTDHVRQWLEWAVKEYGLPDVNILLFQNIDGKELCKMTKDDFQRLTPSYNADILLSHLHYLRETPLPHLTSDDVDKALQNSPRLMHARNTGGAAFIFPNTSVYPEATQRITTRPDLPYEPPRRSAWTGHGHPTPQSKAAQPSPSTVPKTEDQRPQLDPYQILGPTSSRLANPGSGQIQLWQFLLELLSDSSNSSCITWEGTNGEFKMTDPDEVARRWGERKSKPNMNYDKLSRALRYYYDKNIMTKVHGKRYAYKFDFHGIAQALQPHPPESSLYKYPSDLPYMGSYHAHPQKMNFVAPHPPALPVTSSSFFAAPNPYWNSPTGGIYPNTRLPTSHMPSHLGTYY
# Method in brief: as §1
# ELF1 = ELF1 (Homo sapiens, UniProt P32519 1-619); conditions: protein: recombinant; tags: N-terminal GST; dsDNA, one strand shown
# ELF1, sequence (P32519 whole entry): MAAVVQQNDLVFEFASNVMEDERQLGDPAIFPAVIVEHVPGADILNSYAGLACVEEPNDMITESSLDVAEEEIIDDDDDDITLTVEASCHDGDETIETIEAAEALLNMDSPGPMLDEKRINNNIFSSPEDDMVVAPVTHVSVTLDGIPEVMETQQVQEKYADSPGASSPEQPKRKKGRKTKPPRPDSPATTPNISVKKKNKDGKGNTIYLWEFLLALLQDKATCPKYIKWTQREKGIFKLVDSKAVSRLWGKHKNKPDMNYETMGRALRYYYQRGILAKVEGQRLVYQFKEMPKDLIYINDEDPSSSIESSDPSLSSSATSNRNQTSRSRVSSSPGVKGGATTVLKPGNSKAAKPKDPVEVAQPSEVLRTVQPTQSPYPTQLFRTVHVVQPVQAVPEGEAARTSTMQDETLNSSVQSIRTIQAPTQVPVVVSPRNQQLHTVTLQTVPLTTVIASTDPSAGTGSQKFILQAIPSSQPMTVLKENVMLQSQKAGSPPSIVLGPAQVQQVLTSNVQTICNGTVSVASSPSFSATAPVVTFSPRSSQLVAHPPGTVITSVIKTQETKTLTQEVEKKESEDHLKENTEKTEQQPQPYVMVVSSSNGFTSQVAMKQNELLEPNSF
# Method in brief: as §1
# EHF = target: T5, EHF (Homo sapiens, UniProt Q9NZC4 1-300); conditions: protein: recombinant; tags: N-terminal GST; dsDNA, one strand shown
# T5 sequence: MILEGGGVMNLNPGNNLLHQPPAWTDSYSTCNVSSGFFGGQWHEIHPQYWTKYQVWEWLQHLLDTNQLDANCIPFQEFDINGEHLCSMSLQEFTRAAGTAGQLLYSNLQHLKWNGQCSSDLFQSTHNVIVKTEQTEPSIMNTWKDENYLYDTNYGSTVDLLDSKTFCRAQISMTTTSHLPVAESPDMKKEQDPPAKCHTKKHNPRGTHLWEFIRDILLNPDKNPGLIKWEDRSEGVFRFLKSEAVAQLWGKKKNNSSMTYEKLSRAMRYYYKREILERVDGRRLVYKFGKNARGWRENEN
# Method in brief: as §1
# SPI1 = SPI1 (Homo sapiens, UniProt P17947 1-270); conditions: protein: recombinant; tags: N-terminal GST; dsDNA, one strand shown
# Method in brief: as §1
# SPIB = SPIB (Homo sapiens, UniProt Q01892 1-262); conditions: protein: recombinant; tags: N-terminal GST; dsDNA, one strand shown
# SPIB, sequence (Q01892 whole entry): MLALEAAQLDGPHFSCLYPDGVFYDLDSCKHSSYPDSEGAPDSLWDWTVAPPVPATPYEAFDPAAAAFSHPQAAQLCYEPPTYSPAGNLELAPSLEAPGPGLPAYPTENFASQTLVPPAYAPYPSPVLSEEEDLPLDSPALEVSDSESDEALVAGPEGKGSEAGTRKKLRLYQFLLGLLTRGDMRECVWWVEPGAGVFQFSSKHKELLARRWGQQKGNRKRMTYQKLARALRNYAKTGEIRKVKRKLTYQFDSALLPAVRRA
# Method in brief: as §1
# ELK3 = target: T6, ELK3 (Homo sapiens, UniProt P41970 1-407); conditions: protein: recombinant; tags: N-terminal GST; dsDNA, one strand shown
# T6 sequence: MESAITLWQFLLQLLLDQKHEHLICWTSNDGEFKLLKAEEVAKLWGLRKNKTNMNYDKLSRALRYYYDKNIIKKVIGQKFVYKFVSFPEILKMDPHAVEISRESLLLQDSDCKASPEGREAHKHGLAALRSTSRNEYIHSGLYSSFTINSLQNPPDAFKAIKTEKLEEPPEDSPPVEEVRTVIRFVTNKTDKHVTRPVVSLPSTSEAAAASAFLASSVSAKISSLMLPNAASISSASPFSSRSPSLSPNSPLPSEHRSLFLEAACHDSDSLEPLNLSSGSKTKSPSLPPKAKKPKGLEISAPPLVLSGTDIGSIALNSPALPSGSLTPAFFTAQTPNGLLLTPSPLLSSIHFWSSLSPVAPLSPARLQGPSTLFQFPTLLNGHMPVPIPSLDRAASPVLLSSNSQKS
# Method in brief: as §1
# FEV = target: T7, FEV (Homo sapiens, UniProt Q99581 1-238); conditions: protein: recombinant; tags: N-terminal GST; dsDNA, one strand shown
# T7 sequence: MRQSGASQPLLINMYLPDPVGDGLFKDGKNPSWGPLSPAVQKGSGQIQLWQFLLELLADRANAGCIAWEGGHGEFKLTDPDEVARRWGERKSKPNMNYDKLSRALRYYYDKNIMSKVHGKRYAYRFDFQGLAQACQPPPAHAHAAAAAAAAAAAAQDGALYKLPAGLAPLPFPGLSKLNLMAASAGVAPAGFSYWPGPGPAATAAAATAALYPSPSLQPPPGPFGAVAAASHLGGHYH
# Method in brief: as §1
# ETV5 = ETV5 (Homo sapiens, UniProt P41161 1-510); conditions: protein: recombinant; tags: N-terminal GST; dsDNA, one strand shown
# ETV5, sequence (P41161 whole entry): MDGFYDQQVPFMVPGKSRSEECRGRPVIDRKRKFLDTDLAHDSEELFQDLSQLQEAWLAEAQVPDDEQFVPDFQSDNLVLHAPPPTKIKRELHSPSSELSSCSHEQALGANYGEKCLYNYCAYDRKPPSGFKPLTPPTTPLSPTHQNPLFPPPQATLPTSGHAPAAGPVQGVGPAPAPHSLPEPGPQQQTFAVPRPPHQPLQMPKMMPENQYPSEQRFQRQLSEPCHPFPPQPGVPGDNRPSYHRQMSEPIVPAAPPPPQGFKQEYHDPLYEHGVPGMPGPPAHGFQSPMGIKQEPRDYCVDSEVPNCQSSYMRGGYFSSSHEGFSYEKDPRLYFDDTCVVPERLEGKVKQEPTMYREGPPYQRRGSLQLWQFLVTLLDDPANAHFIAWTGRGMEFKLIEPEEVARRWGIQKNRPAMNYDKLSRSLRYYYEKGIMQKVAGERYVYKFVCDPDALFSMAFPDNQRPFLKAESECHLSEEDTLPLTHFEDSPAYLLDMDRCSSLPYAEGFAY
# Method in brief: as §1
# HSF1 = HSF1 (Homo sapiens, UniProt Q00613 1-529); conditions: protein: recombinant; tags: N-terminal GST; chain copies: 3; dsDNA, one strand shown
# HSF1, sequence (Q00613 whole entry): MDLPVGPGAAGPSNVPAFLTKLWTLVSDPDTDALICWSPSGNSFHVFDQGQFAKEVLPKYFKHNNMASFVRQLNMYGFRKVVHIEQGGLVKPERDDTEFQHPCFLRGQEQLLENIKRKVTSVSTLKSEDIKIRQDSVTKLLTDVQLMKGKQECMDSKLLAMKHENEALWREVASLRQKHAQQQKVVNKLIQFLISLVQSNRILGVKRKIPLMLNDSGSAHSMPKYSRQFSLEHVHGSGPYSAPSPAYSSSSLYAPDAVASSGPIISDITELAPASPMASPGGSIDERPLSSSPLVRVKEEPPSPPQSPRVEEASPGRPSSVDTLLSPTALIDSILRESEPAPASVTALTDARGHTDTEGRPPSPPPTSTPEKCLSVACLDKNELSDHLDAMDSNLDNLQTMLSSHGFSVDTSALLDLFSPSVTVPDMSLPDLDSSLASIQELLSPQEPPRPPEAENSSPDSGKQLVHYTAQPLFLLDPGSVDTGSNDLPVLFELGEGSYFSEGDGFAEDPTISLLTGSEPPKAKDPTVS
# Method in brief: as §1
# SPIC = target: T8, SPIC (Homo sapiens, UniProt Q8N5J4 1-248); conditions: protein: recombinant; tags: N-terminal GST; dsDNA, one strand shown
# T8 sequence: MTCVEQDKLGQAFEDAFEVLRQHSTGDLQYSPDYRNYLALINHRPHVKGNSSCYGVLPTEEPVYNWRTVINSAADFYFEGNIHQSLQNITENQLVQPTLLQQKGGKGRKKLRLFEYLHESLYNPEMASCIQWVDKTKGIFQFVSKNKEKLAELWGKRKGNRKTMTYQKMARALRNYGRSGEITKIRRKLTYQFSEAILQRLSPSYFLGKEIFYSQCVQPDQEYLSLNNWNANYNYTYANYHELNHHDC
# Method in brief: as §1
# ELF4 = ELF4 (Homo sapiens, UniProt Q99607 1-663); conditions: protein: recombinant; tags: N-terminal GST; dsDNA, one strand shown
# ELF4, sequence (Q99607 whole entry): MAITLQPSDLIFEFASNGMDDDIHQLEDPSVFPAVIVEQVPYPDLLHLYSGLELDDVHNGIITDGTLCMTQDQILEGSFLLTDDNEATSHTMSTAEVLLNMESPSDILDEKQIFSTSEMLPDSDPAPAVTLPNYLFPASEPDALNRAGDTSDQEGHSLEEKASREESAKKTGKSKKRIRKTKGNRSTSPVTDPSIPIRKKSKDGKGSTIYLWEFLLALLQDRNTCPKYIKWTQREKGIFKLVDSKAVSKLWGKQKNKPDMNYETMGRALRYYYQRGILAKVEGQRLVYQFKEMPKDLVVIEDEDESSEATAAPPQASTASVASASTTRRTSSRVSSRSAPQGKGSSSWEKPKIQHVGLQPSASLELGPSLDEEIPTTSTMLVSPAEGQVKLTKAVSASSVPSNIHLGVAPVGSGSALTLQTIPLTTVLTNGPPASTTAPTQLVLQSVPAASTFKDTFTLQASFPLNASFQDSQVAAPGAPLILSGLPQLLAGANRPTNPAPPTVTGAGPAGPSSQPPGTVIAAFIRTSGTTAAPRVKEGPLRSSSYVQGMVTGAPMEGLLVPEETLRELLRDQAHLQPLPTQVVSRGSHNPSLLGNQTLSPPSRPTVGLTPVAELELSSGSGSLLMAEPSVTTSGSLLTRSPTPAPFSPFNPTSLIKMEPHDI
# Method in brief: as §1
# ELK4 = target: T9, ELK4 (Homo sapiens, UniProt P28324-2 1-405); conditions: protein: recombinant; tags: N-terminal GST; dsDNA, one strand shown
# T9 sequence: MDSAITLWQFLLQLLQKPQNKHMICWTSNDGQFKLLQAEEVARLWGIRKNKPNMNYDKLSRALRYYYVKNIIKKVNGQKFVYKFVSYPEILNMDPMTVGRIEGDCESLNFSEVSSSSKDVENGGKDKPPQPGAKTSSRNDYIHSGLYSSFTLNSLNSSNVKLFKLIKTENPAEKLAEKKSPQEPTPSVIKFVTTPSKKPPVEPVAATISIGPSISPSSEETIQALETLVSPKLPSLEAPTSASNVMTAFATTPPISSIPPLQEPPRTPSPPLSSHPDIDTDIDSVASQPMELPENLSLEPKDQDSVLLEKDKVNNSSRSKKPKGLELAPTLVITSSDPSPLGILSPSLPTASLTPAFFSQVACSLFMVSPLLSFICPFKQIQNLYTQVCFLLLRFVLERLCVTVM
# Method in brief: as §1
# ETV2 = target: T10, ETV2 (Homo sapiens, UniProt O00321 1-342); conditions: protein: recombinant; tags: N-terminal GST; dsDNA, one strand shown
# T10 sequence: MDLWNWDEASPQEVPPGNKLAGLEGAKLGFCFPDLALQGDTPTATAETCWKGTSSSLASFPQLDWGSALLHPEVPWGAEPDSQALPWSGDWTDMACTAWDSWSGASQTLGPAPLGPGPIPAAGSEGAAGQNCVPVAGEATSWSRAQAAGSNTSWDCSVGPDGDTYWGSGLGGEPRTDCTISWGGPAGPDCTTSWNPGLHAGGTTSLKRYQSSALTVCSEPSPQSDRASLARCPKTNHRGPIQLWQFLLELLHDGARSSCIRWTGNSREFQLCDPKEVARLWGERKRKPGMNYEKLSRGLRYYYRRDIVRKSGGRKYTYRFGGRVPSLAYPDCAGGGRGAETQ
# Method in brief: as §1
# ELF3 = target: T11, ELF3 (Homo sapiens, UniProt P78545 1-371); conditions: protein: recombinant; tags: N-terminal GST; dsDNA, one strand shown
# T11 sequence: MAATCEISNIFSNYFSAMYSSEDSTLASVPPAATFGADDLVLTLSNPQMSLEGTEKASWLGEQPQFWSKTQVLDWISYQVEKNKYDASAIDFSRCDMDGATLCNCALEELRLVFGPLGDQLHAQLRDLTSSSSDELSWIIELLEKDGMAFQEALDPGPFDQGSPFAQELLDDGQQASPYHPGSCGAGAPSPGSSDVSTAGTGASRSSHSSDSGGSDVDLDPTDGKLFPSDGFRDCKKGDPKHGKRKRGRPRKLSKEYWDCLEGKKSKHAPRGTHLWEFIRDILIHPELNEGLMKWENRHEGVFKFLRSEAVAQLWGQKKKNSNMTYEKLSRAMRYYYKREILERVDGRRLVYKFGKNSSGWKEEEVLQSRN
# Method in brief: as §1
# CRX = CRX (Homo sapiens, UniProt O43186 1-299); conditions: protein: recombinant; tags: N-terminal GST; dsDNA, one strand shown
# CRX, sequence (O43186 whole entry): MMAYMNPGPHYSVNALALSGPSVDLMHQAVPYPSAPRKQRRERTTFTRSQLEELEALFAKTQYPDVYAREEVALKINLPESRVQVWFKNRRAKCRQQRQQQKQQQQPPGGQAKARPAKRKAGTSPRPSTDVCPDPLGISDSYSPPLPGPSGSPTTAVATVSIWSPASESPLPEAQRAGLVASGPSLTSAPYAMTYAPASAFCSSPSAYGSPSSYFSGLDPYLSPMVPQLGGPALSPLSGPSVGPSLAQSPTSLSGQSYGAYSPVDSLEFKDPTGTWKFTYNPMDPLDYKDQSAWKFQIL
# Method in brief: as §1
# ETV1 = ETV1 (Homo sapiens, UniProt P50549 1-477); conditions: protein: recombinant; tags: N-terminal GST; dsDNA, one strand shown
# ETV1, sequence (P50549 whole entry): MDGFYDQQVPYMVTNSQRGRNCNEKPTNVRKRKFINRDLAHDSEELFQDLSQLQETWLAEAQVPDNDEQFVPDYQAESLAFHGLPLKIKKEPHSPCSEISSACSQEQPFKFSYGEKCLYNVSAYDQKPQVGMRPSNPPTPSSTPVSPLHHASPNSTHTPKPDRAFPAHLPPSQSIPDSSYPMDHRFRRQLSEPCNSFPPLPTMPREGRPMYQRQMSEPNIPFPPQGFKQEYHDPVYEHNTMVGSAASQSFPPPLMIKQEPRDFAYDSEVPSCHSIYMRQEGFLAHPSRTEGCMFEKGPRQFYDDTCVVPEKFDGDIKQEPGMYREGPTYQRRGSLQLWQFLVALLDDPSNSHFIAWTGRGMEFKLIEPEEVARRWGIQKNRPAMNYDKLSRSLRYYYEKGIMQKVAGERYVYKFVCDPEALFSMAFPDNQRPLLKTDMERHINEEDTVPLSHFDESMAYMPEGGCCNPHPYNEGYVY
# Method in brief: as §1
sequence,measurement,setting,value
CTTCCC,binding signal,FLI1,"2.11 fold enrichment (6-mer frequency, TF over GST control)"
same,binding signal,ELK1,"2.06 fold enrichment (6-mer frequency, TF over GST control)"
same,binding signal,GABPA,"2.07 fold enrichment (6-mer frequency, TF over GST control)"
same,binding signal,ERG,"2.19 fold enrichment (6-mer frequency, TF over GST control)"
same,binding signal,ELF1,"2.29 fold enrichment (6-mer frequency, TF over GST control)"
same,binding signal,EHF,"2.4 fold enrichment (6-mer frequency, TF over GST control)"
same,binding signal,SPI1,"3.35 fold enrichment (6-mer frequency, TF over GST control)"
same,binding signal,SPIB,"2.45 fold enrichment (6-mer frequency, TF over GST control)"
same,binding signal,ELK3,"2.08 fold enrichment (6-mer frequency, TF over GST control)"
same,binding signal,FEV,"1.91 fold enrichment (6-mer frequency, TF over GST control)"
same,binding signal,ETV5,"2.24 fold enrichment (6-mer frequency, TF over GST control)"
same,binding signal,HSF1,"1.55 fold enrichment (6-mer frequency, TF over GST control)"
same,binding signal,SPIC,"2.34 fold enrichment (6-mer frequency, TF over GST control)"
same,binding signal,ELF4,"1.95 fold enrichment (6-mer frequency, TF over GST control)"
same,binding signal,ELK4,"1.81 fold enrichment (6-mer frequency, TF over GST control)"
same,binding signal,ETV2,"2.4 fold enrichment (6-mer frequency, TF over GST control)"
same,binding signal,ELF3,"2.12 fold enrichment (6-mer frequency, TF over GST control)"
same,binding signal,CRX,"1.33 fold enrichment (6-mer frequency, TF over GST control)"
same,binding signal,ETV1,"2.01 fold enrichment (6-mer frequency, TF over GST control)"

# Reference: paper PMC7862700, “An all-to-all approach to the identification of sequence-specific readers for epigenetic DNA modifications on cytosine”
